Results: PubChem BioAssay (NCATS)
Results filed as inconclusive are left out. A number with no mark means an inactive call. Activity calls are given as the source filed them. The call rests on the fitted dose curve.

Target: Thyroid hormone receptor beta (Homo sapiens) (UniProt P10828)
Assay: qHTS assay for small molecule agonists of thyroid hormone receptor beta signaling (AID 588545)
Details: TR-UAS-bla GripTite HEK 293, beta-lactamase ratio, agonist mode, 18 h, percent of T3 response, DMSO as zero; series mostly up to 76.7 µM; activation: at the top concentration
Description: NIH Chemical Genomics Center [NCGC]
U.S. Environmental Protection Agency [EPA]
National Institutes of Environmental Health Sciences [NIEHS]
National Toxicology Program [NTP]
Thyroid hormone receptor (TR) belongs to nuclear hormone receptor superfamily. There are two subtypes for TR: TR-alpha and TR-beta. TR-beta plays a major role in regulating plasma cholesterol levels and it mediates the biological activities of thyroid hormone. Screening environmental chemicals on TR-beta signaling will provide important information for the mechanism of compound action.
NCGC Assay Protocol Summary
Using a beta-lactamase reporter-gene under control of the TR response element, a cell-based assay [GeneBLAzer TR-UAS-bla-GripTite assay developed by Invitrogen] was used to measure TR-beta signaling in agonist mode. TR-UAS-bla-GripTite HEK 293 cells were used with assay medium containing 2% charcoal/dextran FBS, 0.1 mM NEAA and 1 mM sodium pyruvate. The assay was performed in clear bottom black Greiner 1536-well plates. T3 was used as a positive control in the screen. Library compounds were measured for their ability to stimulate the reporter gene activity. Compounds were screened in a titration series in 1536-well format. The fluorescence intensity (405 nm excitation, 460/530 nm emission) was measured using an EnVision plate reader. Data was normalized relative to T3 control (10 nM, 100%), and DMSO only wells (basal, 0%). Concentration-response titration points for each compound were fitted to the Hill equation yielding concentrations of half-maximal stimulation (EC50) and maximal response (efficacy) values.
qHTS protocol for TR-beta beta-lactamase assay in agonist mode
[Step] [Parameter] [Value] [Description]
1. Reagent; 6 uL; 2500 cells/well
2. Incubation; 37 C for 4 hrs
- Dose response; start 3.8 uM, 1:3 dilutions, duplicates in first column
- Two columns of each 10 and 0.4 nM (finals) concentrations.
5. Incubation; 37 C for 18 hrs
6. Detection reagent; 1 uL of CCF4-dye
7. Incubation; RT for 2 hrs
8. Detection; Fluorescence; Envision plate reader

Sequence of Thyroid hormone receptor beta (Homo sapiens) (P10828 whole entry, looked up): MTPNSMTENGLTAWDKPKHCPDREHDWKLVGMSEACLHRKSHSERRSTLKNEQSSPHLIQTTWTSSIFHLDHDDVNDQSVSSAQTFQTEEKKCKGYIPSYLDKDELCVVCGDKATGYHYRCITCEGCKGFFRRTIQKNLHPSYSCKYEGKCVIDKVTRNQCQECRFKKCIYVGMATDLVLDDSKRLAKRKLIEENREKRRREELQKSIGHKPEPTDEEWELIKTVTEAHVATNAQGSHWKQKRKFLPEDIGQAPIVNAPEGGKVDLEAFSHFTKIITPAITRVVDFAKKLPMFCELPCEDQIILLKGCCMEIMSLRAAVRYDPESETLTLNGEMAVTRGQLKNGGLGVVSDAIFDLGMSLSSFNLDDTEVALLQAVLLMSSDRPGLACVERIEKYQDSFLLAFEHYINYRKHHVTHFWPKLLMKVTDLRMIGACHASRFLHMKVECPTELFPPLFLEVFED

| Structure (SMILES) | activation [%] | outcome |
| --- | --- | --- |
| Brc1ccccc1-c1ccccc1 | -5.51 | – |
| CCCCC(CC)COC(=O)c1ccccc1C(=O)O (stereo unspecified) | – | inactive |
| C1=CC2C3C=CC(C3)C2C1 (stereo unspecified) | -5.32 | – |
| CC(=O)OC/C=C(C)/C=C/C=C(C)/C=C/C1=C(C)CCCC1(C)C | -1.83 | – |
| O=C(Oc1ccccc1)c1cccc(C(=O)Oc2ccccc2)c1 | 7.18 | – |
| CCCC(=O)c1cc(O)c(O)cc1O | -14.6 | – |
| CN1C(=O)c2ccccc2C1=O | -0.366 | – |
| c1ccc2occc2c1 | – | inactive |
| CC(C)(C)c1ccc(O)c(O)c1 | -4.48 | – |
| OCCOCCN1CCN(C(c2ccccc2)c2ccc(Cl)cc2)CC1 (stereo unspecified) | -9.52 | – |
| O=C(Nc1ccc(Cl)cc1)Nc1ccc(Cl)c(Cl)c1 | 0 | – |
| Cc1cc(C(C)(C)C)c(O)c(C(C)(C)C)c1 | – | inactive |
| CCCCCCCCCCCC[N+](C)(C)Cc1ccccc1 | -8.06 | – |
| O=C(Oc1ccccc1)c1ccccc1O | – | inactive |
| CC(C)(c1ccc(O)cc1)c1ccc(O)cc1 | – | inactive |
| Nc1cccc2c(N)cccc12 | – | inactive |
| OCc1c[nH]c2ccccc12 | 2.19 | – |
| COc1cc(C=O)ccc1O | -20.1 | – |
| O=C(NO)c1ccccc1 | -50.6 | – |
| Cc1ccc(O)cc1 | -26.8 | – |
| COC(=O)c1c(Cl)c(Cl)c(C(=O)OC)c(Cl)c1Cl | 1.47 | – |
